The text below walks through data of PubChem BioAssay AID1851 (National Center for Advancing Translational Sciences (NCATS), 2009).

For orientation: AC50 means the concentration at which the activity in the assay is half-maximal.

SMILES strings stand for the structures. The whole screen tested about 16,000 compounds, of which about 5,800 (36%) were called active. Another 23% or so got no clear call; they are omitted. Calls come from the whole dose curve; as a rule, active = well fitted curve in the direction sought with a large enough effect; inconclusive = small, poorly fitted or top-dose-only effect, or effect the other way; inactive = no such curve, though single readings can be large or run the other way. The list shows a part of the results. Where a structure was tested more than once in an assay, its records may differ in their call.
% is set by controls: 0 for no effect and ±100 for the full control effect.

The target in the experiment is Cytochrome P450 2C19 (Homo sapiens) (UniProt P33261). In words: Cytochrome panel assay with activity outcomes. To be noted: recombinant CYP, pro-luciferin dealkylation, luminescence, p450-cyp2c19; series mostly up to 57.1 µM.
Sequence of Cytochrome P450 2C19 (Homo sapiens) (P33261 whole entry, looked up): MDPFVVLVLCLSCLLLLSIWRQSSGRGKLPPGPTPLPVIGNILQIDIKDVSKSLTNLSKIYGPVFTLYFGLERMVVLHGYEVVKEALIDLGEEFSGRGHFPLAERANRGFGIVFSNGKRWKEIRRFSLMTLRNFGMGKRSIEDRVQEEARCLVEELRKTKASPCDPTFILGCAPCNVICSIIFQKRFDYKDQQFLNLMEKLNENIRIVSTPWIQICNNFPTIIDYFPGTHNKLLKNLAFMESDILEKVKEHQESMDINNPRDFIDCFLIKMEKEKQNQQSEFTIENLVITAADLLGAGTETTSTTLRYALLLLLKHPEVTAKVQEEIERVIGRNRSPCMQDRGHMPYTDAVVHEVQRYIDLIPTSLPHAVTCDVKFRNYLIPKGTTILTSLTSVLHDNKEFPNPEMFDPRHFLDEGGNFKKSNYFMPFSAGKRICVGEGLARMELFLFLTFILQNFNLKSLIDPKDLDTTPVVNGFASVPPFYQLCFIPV
Consider `CC(=O)O[C@]12CC[N@+]3(C)CCCC[C@@H]3[C-]1Nc1ccccc12`, for which the activity, negative = inhibition was 34.8% [at 11.4 µM] (inactive). With `Cc1c(NC(=O)NC(C)N2C(=O)C3C4C=CC(C4)C3C2=O)c(=O)n(-c2ccccc2)n1C` (stereo unspecified), the AC50 entry was “inactive”.

Take `CCNc1ncc2ncc(=O)n(Cc3cccc(OC)c3)c2n1`: the AC50 is 2 µM (active). The same measure, in the same setting: for `CC(=O)Oc1cc(C(C)C)c(OCCN(C)C)cc1C` the value was “inactive”; for `Cc1cc(C)n2c(SCC(=O)N(C)C3CCS(=O)(=O)C3)nnc2n1` (stereo unspecified), “inactive”. The same measure, in the same setting: with `Cc1cc(SCC(=O)c2ccccc2)nc(SCC(=O)c2ccccc2)n1` the figure was 2 µM (active); with `C[N+](C)(CCCOc1ccccc1)c1ccccc1`, “inactive”; with `COc1ccc(CNC(=O)C2CC(c3cccc([N+](=O)[O-])c3)=NO2)cc1` (stereo unspecified), 10 µM (active). The same measure, in the same setting: for `CN1CCCN([C@@H](c2ccccc2)c2ccc(Cl)cc2)CC1` the value was “inactive”; for `CN(c1ccc(C(=O)NC2CC3CCC2C3)cc1)S(C)(=O)=O` (stereo unspecified), “inactive”.

Turning to `CCOc1ccc(N2CC(C(=O)NCc3cccc(C)c3)CC2=O)cc1` (stereo unspecified), the concentration at half-maximal activity (AC50) was 7.94 µM (active). The same measure, in the same setting: with `CCCC(O)(CCC)C(=O)NN1CCCCC1` the entry was “inactive”.

`Cn1c(=O)c(-c2cc(F)cc(F)c2)nc2cncnc21`: the AC50 entry was “inactive”. Same read-out and setting: with `COc1ccc(NC(=O)N2CC[C@@]3(CCCN(S(C)(=O)=O)C3)C2)cc1` the entry was “inactive”; with `Nc1nc2c(ncn2COC(CO)CO)c(=O)[nH]1`, “inactive”; with `CNC(=O)c1nnn(Cc2ccccc2)c1NC(=O)C(F)(F)F`, “inactive”. On the same count and under the same terms, for `O=C(O)/C=C\[C@H](O)c1ccc(Cl)cc1` the value was “inactive”; for `N=C(N)SCCc1ccc(OCc2ccc([N+](=O)[O-])cc2)cc1`, “inactive”; for `O=C1c2ccccc2C(=O)N1CCCCN(C(=O)c1ccc([N+](=O)[O-])cc1)c1ccc(Cl)cc1`, 4.47 µM (active). On the same count and under the same terms, for `N#Cc1c(NC(=O)C2CC(c3ccccc3Cl)=NO2)sc2c1CCC2` (stereo unspecified) the value was 2 µM (active); for `N[C@@H](Cn1cc(F)c(=O)[nH]c1=O)C(=O)O`, “inactive”. Turning to `CC[C@@]1(O)C(=O)COc2c1cc1n(c2=O)Cc2c-1nc1cccc(C(C)C)c1c2[Si](C)(C)C`, the AC50 result is “inactive”. Still for that read-out and setting: with `Cc1ccc(NCC(=O)N/N=C/c2ccc(OC(=O)c3ccco3)cc2)cc1` the figure was 2.51 µM (active); with `CS(=O)(=O)N1CCC2(CCCN(c3ccncc3)C2)CC1`, 1.26 µM (active). Still for that read-out and setting: with `Nc1nnc(CC(=O)N/N=C/c2cccc([N+](=O)[O-])c2)s1` the entry was “inactive”. `Cc1cccc(OCCCC(=O)Nc2ccccc2C(F)(F)F)c1`: the AC50 is 7.08 µM (active). Turning to `Nc1nc(SCc2ccc([N+](=O)[O-])cc2)c2ncn([C@@H]3O[C@@H](CO)[C@@H](O)[C@H]3O)c2n1`, the AC50 result was “inactive”. Same read-out and setting: with `COC(=O)[C@@]1(Cc2ccc(F)cc2)[C@H]2c3cc(C(=O)N4CCCC4)n(CCc4ccc(OC)c(Br)c4)c3C[C@H]2CN1C(=O)c1ccccc1` the figure was 5.01 µM (active); with `Cc1ccc(SCCCn2cnc3ccccc3c2=O)cc1`, 2.24 µM (active).

In the case of `C=CCNC(=O)/C(=C\c1ccc2c(c1)OCO2)NC(=O)c1ccc(Br)cc1`, the AC50 is 8.91 µM (active). As for `Nc1nc(N)c(CCCCc2ccccc2)c(N)n1`, the activity, negative = inhibition is -22.9% [at 11.4 µM] (inactive).

In the case of `CCCc1cc(=O)oc2cc(OCc3cc(OC)c(OC)c(OC)c3)c(Cl)cc12`, the AC50 entry was “inactive”. Same read-out and setting: with `CC(C)C(=O)Nc1ccc(C(=O)NNC(=O)CCCOc2ccc(Cl)cc2Cl)cc1` the figure was 4.47 µM (active). The same measure, in the same setting: for `CS(=O)(=O)N1CCN(c2c(Cl)cccc2[N+](=O)[O-])CC1` the value was 14.1 µM (active). Regarding `COc1ccc(-c2cc(C(F)(F)F)nc(NCc3cccnc3)n2)cc1`, the AC50 was 2.82 µM (active).

For the compound `O=C(O)/C(=C\c1ccccc1)c1ccccc1`, the activity, negative = inhibition is 11.9% [at 11.4 µM] (inactive). Regarding `COCCn1c(=O)c(-c2ccc(OC)cc2)nc2cnc(Nc3cccc(OC)c3)nc21`, the AC50 entry is “inactive”. Same read-out and setting: for `CCCn1cnc2c1c(=O)n(CCCCC(C)=O)c(=O)n2C` the value was “inactive”; for `Cc1ccccc1-n1cnc2cc(NCc3cccs3)ccc21`, 2.51 µM (active). The same measure, in the same setting: for `Cc1ccc(/C=C2\OC(=O)c3ccccc32)cc1` the value was 8.91 µM (active). For `C#C[C@@]1(O)CC[C@@H]2[C@@H]3CCC4=CC(=O)CC[C@@H]4[C@H]3CC[C@]21C`, the AC50 was 5.01 µM (active). The same measure, in the same setting: for `N[C@H](C(=O)O)[C@@H]1[C@@H](C(=O)O)C1(F)F` the value was “inactive”. In the case of `Nc1nc(-c2cccnc2)cc(-c2cc(-c3cccnc3)nc(N)n2)n1`, the activity, negative = inhibition is -16.6% [at 11.4 µM] (inactive).

Regarding `O[C@@H](C1=C/C(=C\c2ccncc2)c2ccccc21)c1ccncc1`, the AC50 was 0.158 µM (active).

Turning to `Cc1ccc(C)c(CN2C(=O)C3CCCN3c3ccc(C#N)cc32)c1` (stereo unspecified), the AC50 was 3.16 µM (active). Same read-out and setting: for `NC(=O)CN1CCOCCOCCOCCOCCOCC1` the value was “inactive”. Consider `CNCC[C@H](Oc1ccccc1OC)c1ccccc1`, for which the AC50 entry was “inactive”.

On to `COc1ccc2c(C=Nc3c(C)n(C)n(-c4ccccc4)c3=O)c(O)n(Cc3ccco3)c(=O)c2c1`, for which the AC50 is 10 µM (active). As to `CN(C)CCN1C(=O)C(O)=C(C(=O)c2cc3ccccc3o2)C1c1ccccn1` (stereo unspecified), the AC50 entry is “inactive”.

Turning to `COc1ccccc1OCC(=O)N/N=C1/SCC(=O)N1Cc1ccccc1`, the AC50 is 14.1 µM (active). Still for that read-out and setting: for `COc1ccc2[nH]cc(CCNc3cc(-c4ccccc4C(F)(F)F)ncn3)c2c1` the value was 10 µM (active). `CCOCCCNC(=O)C1CCN(S(=O)(=O)N2CC(C)CC(C)C2)CC1` (stereo unspecified): the AC50 result was “inactive”. `Cc1c(C(=O)NN2CCN(C)CC2)cccc1[N+](=O)[O-]`: the AC50 entry is “inactive”. Same read-out and setting: with `Cc1ccc(NC(=O)c2ccc(NCC3CCCO3)c([N+](=O)[O-])c2)cc1Cl` (stereo unspecified) the figure was 5.01 µM (active). In the case of `COc1ccc(-c2nnn(CC(=O)N(CC(=O)NCCC(C)C)Cc3cccs3)n2)cc1OC`, the AC50 is 1.12 µM (active). The same measure, in the same setting: with `CCCC(=O)Nc1nc2n(n1)C(c1ccccc1)CC(=O)N2` (stereo unspecified) the entry was “inactive”; with `Cn1c(=O)c(-c2ccc(Cl)cc2)nc2cnc(Oc3cccc(Cl)c3)nc21`, “inactive”; with `CCn1c(SCC(=O)c2ccc(OC)cc2)nnc1C1CC1`, 11.2 µM (active).

On to `CCN1CCc2nc(NC(=O)CC(c3ccccc3)c3ccccc3)sc2C1`, for which the AC50 is 8.91 µM (active). For the compound `CCOc1ccc(C(=O)O)cc1OC`, the AC50 entry is “inactive”. On the same count and under the same terms, for `O=c1c(Cl)c(N2CCN(S(=O)(=O)c3ccc(F)cc3)CC2)cnn1-c1cccc(Cl)c1` the value was 4.47 µM (active); for `O=C(Nc1cccnc1)C1COc2ccccc2O1` (stereo unspecified), 11.2 µM (active); for `S[C@@H]1CCCN(Cc2ccccc2)C1`, 3.16 µM (active). The same measure, in the same setting: for `CC(=O)N[C@H](c1ccccc1)[C@@]1(C)C[C@@H]1[C@@H](C)C(=O)Nc1ccc2ccccc2c1` the value was 5.01 µM (active). The same measure, in the same setting: for `O=c1nc(-c2ccccc2)cc(C(F)(F)F)[nH]1` the value was “inactive”. For the compound `COc1cc2nncc(SCc3ccc(Cl)c(Cl)c3)c2cc1OC`, the AC50 is 2.51 µM (active). Still for that read-out and setting: for `Cc1c(C(=O)Nc2ccc(OCc3ccccc3)cc2)cccc1[N+](=O)[O-]` the value was “inactive”; for `CCCCC(=O)NC(=S)Nc1cccc(NC(=O)CC)c1`, 10 µM (active); for `O=C(c1cnccn1)N1CCC2(CCCN(c3ncccn3)C2)CC1`, “inactive”. Same read-out and setting: with `CCOC(=O)N1N=C(c2ccccc2)CC1(O)C(F)(F)F` (stereo unspecified) the figure was 15.8 µM (active). With `CO[C@H]1COC(=O)C/C=C\[C@H](C)[C@@H](OC)COC(=O)[C@H](Cc2ccccc2)NC(=O)C/C=C\[C@@H]1C`, the activity, negative = inhibition was -37.5% [at 11.4 µM] (inactive).

`Cn1cnc([N+](=O)[O-])c1Sc1nc(N)nc2c1ncn2Cc1ccccc1`: the activity, negative = inhibition was 21.2% [at 11.4 µM] (inactive). With `CC(C)=NO[C@@H](C)CN1CCCCc2nc(C)c(C)cc21`, the activity, negative = inhibition was -14.1% [at 11.4 µM] (inactive). The same measure, in the same setting: with `C[C@@H]1CN2[C@H](c3ccc(Br)cc3)[C@H](C)CC[C@H]2C(=O)O1` the figure was -28.6% [at 11.4 µM] (inactive). As to `COc1ccccc1NS(=O)(=O)c1cccc(C(=O)OCC(=O)Nc2cc(C)on2)c1`, the AC50 is 7.94 µM (active).

For the compound `COc1cccc(OC)c1OCCNC[C@@H]1COc2ccccc2O1`, the AC50 is 794 nM (active) and inactive.

`CCN1CCC[C@H]1CNC(=O)c1c(OC)ccc(Br)c1OC`: the AC50 entry was “inactive”. Still for that read-out and setting: with `O=C(N/N=C/C=C/c1ccc([N+](=O)[O-])cc1)c1cccs1` the entry was “inactive”; with `COc1cccc(Nc2ncc3nc(-c4ccc(F)cc4)c(=O)n(C)c3n2)c1`, “inactive”. With `CC[C@@H]1OC(=O)[C@H](C)[C@H](O[C@@H]2C[C@](C)(OC)[C@H](O)[C@H](C)O2)[C@H](C)[C@H](O[C@@H]2O[C@@H](C)C[C@@H](N(C)C)[C@@H]2O)[C@](C)(O)C[C@H](C)[C@@H]2N[C@H](COCCOC)O[C@H]([C@@H]2C)[C@]1(C)O`, the AC50 entry is “inactive”. The same measure, in the same setting: with `O=C(CSC1=NCCS1)N1CCN(c2ccc(Cl)cc2)CC1` the figure was 3.55 µM (active); with `O=C(c1cccc(F)c1)N1CCC2(CC1)CCN(C(c1ccccc1)c1ccccc1)CC2`, “inactive”; with `Cc1c(N2C(=O)/C(=C3/C(=O)N(C)c4ccccc43)SC2=S)c(=O)n(-c2ccccc2)n1C`, 2.82 µM (active).

On to `CCCS(=O)(=O)N1CCCC(C(=O)N2CCOCC2)C1` (stereo unspecified), for which the AC50 entry is “inactive”. The same measure, in the same setting: with `S=C(Nc1cccc(Cl)c1)NC1CCCCC1` the figure was 7.08 µM (active).

Regarding `C/C(CC/C(C)=N/O)=N/O`, the activity, negative = inhibition was 6.8% [at 11.4 µM] (inactive). The same measure, in the same setting: with `Cn1c(N)nc2c(nc(OCc3ccccc3)n2[C@@H]2O[C@H](CO)[C@@H](O)[C@@H]2O)c1=O` the figure was -3.29% [at 11.4 µM] (inactive); with `C/C(=N\[N+](C)(C)C)c1ccc(C)c(C)c1`, 17.4% [at 11.4 µM] (inactive).

Take `CC(C)(C)c1nc(SCC(=O)Nc2ccc(N3CCOCC3)cc2)c2ccccc2n1`: the AC50 is 10 µM (active).

For `O=c1[nH][nH]c(C(F)(F)F)c1C=Nc1ccccc1Cl`, the AC50 result is “inactive”.

On to `O=C(Nc1ccccc1)N1CC2(CCN(C(=O)c3ccco3)CC2)C1`, for which the AC50 result is “inactive”. Same read-out and setting: with `COCCN1CN=C(Nc2nc3ccccc3o2)NC1` the entry was “inactive”. As for `COC(=O)C(CCSC)NC(=O)c1cccc([N+](=O)[O-])c1` (stereo unspecified), the AC50 was 14.1 µM (active).

Consider `CC1=CC(=O)c2ccccc2C1=O`, for which the AC50 is 2.51 µM (active).

In the case of `O=C(CN(C(=O)CSc1nc2ccccc2o1)c1cccc(F)c1)NC1CCCCC1`, the AC50 is 1 µM (active).

As for `Cc1ccc(-c2[nH]n3c(=O)c4c(nc3c2C)CCCC4)cc1`, the AC50 is 3.98 µM (active). The same measure, in the same setting: with `CC(C)NC(=O)N1CCC2(CC1)CCN(C(=O)c1cccn1C)CC2` the entry was “inactive”. Regarding `COc1ccc(-n2c(=O)c(-c3ccccc3)nc3cnc(N4CCOCC4)nc32)cc1`, the AC50 entry was “inactive”. Still for that read-out and setting: for `CCOC(=O)Cc1csc(NC(=O)c2c(-c3c(Cl)cccc3Cl)noc2C)n1` the value was 3.55 µM (active).

In the case of `COC(=O)c1ccccc1NC(=O)c1ccc(COc2ccc(C)c(C)c2)o1`, the AC50 is 2 µM (active). Still for that read-out and setting: with `COc1ccc(-c2nc3cnc(N4CCN(C)CC4)nc3n(CCc3ccccc3)c2=O)cc1` the entry was “inactive”.
